# Measurements: PubChem BioAssay (NCATS)
# Results filed as inconclusive are left out. The source made the active and inactive calls. Unless noted, the call rests on the fitted dose curve; in most records, active means well fitted curve in the direction sought with a large enough effect; inconclusive means small, poorly fitted or top-dose-only effect, or another doubt; inactive means no such curve, though single readings can be large; an effect the other way counts as inactive or inconclusive.
# What was measured:
# [1] = Quantitative High-Throughput drug screen in 47 multiple myeloma cell lines against the NCATS MIPE library collection: PE2_PLB cell viability assay (AID 1919869); further: nearly all actives have a fitted effect of over 35% in size; further: potency means the concentration at half of the fitted maximal effect
# In short: (§1)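 Inhibition of viability over 48 h was scored by ATP content (CellTiter-Glo) in 500-cell wells. Zero and full viability were defined by media-only and DMSO-only wells.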
# [2] = Quantitative High-Throughput drug screen in 47 multiple myeloma cell lines against the NCATS MIPE library collection: RPMI8226_ATCC cell viability assay (AID 1919871); further: nearly all actives have a fitted effect of over 30% in size; further: potency means the concentration at half of the fitted maximal effect
# In short: as §1
# [3] = Quantitative High-Throughput drug screen in 47 multiple myeloma cell lines against the NCATS MIPE library collection: OPM2_DSMZ cell viability assay (AID 1919872); further: nearly all actives have a fitted effect of over 30% in size; further: potency means the concentration at half of the fitted maximal effect
# In short: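 Inhibition of cell viability is measured here. Each line was plated at 500 cells per well, treated with MIPE 4.0 drugs, kept 48 hours at 37C, then assayed for ATP content by CellTiter-Glo luminescence.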
# [4] = qHTS drug screen for cell cycle checkpoint inhibitors in PARPi-resistant BRCA-mutant ovarian cancer cell lines. (AID 1963452; calls by dose curve); conditions: PEO1/OlaR viability, CellTiter-Glo luminescence, 96 h, stronger effect = lower value
# In short: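 PEO1, PEO4 and PEO1/OlaR ovarian cancer cells, 600 per well, exposed 96 h at 37C to a dilution series. Viability read by CellTiter-Glo luminescence, normalized to DMSO and empty wells; activity summarized as Z-AUC.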
# [5] = qHTS for identification of novel therapeutic agents for treatment of microphthalmiaassociated transcription factor (MiT) renal cell carcinoma (RCC) (AID 1963991; calls by dose curve; further: potency means the concentration at half of the fitted maximal effect); conditions: CellTiter-Glo, 48 h; for z-score: stronger effect = lower value
# In short: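 Curves over 11 concentrations were fitted to CellTiter-Glo luminescence, scaled between empty wells (0%) and DMSO (100%) viability. Cells were UOK109, UOK124 and UOK145 TFE3-fusion RCC lines at 500/well, exposed 48 hours at 37 C.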
# [6] = qHTS profiling for inhibitors of Plasmodium falciparum proliferation (AID 504749); further: nearly all actives have a fitted effect of over 60% in size; further: potency means the concentration at half of the fitted maximal effect;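 on activity, negative = inhibition: 0% = DMSO vehicle and full inhibition = artemisinin control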; conditions: P. falciparum in erythrocytes, SYBR Green DNA, 72 h
# In short: (§2)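 Infected RBCs, 0.3% parasitemia/2.5% Hct final; cpd 72 h, 37 C, 5% CO2; lysis buffer with saponin/triton/SYBR Green I, o/n RT dark; FI 485/535; norm. to artemisinin (0.29 uM) and DMSO.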
# 3D7 = experiment: as above; conditions: P. falciparum in erythrocytes, SYBR Green DNA, 72 h; series mostly up to 28.7 µM
# In short: as §2
# 7G8 = experiment: as above; conditions: P. falciparum in erythrocytes, SYBR Green DNA, 72 h; series mostly up to 28.7 µM
# In short: as §2
# AA1029 = experiment: as above; conditions: P. falciparum in erythrocytes, SYBR Green DNA, 72 h; series mostly up to 28.7 µM
# In short: as §2
# AS120 = experiment: as above; conditions: P. falciparum in erythrocytes, SYBR Green DNA, 72 h; series mostly up to 28.7 µM
# In short: as §2
# ATS189 = experiment: as above; conditions: P. falciparum in erythrocytes, SYBR Green DNA, 72 h; series mostly up to 28.7 µM
# In short: as §2
# [7] = measured here: PEO1 parental Z-AUC
# [8] = TFE3-RCC UOK109 viability, measured here: UOK109 Z-AUC
# [9] = TFE3-RCC viability, measured here: UOK124 Z-AUC
# [10] = TFE3-RCC viability, measured here: UOK145 Z-AUC
# [11] = at 28.7 µM (top of the series), parasite line A
# [12] = at 28.7 µM (top of the series), parasite line B
smiles,measurement,setting,value
Cc1cccc(C)c1NC(=O)CN1CCCC1=O,Potency,[1],inactive
same,Potency,[2],inactive
same,Potency,[3],inactive
same,Z-AUC,[4],0.64 (inactive)
same,Z-AUC,[4]; [7],0.59
same,Z-AUC,[4]; measured here: PEO4 Z-AUC,1.08
same,z-score,[5]; [8],1.77
same,z-score,[5]; [9],0.0528
same,z-score,[5]; [10],0.844
NCC1(CC(=O)O)CCCCC1,Potency,[1],inactive
same,Potency,[2],inactive
same,Potency,[3],inactive
same,Z-AUC,[4],0.463 (inactive)
same,Z-AUC,[4]; [7],0.917
same,Z-AUC,[4]; measured here: PEO4 Z-AUC,-0.172
same,z-score,[5]; [8],0.318
same,z-score,[5]; [9],0.516
same,z-score,[5]; [10],-0.0302
same,"activity, negative = inhibition","[6]; at 12.8 µM (top of the series), parasite line A",5.08% (inactive)
same,"activity, negative = inhibition","[6]; at 12.8 µM (top of the series), parasite line B",1.35% (inactive)
same,Potency,3D7,inactive
same,Potency,7G8,inactive
same,Potency,AA1029,inactive
same,Potency,AS120,inactive
same,Potency,ATS189,inactive
CC1=C2C[C@@H]3[C@@H](CC=C4C[C@@H](O)CC[C@@]43C)[C@@H]2CC[C@]12O[C@H]1C[C@H](C)CN[C@H]1[C@H]2C,Potency,[1],inactive
same,Potency,[2],6.62 µM (active)
same,Potency,[3],inactive
same,z-score,[5]; [8],0.302
same,z-score,[5]; [9],-0.274
same,z-score,[5]; [10],0.235
COc1ccc(C(CN(C)C)C2(O)CCCCC2)cc1 (configuration not stated),Potency,[1],inactive
same,Potency,[2],inactive
same,Potency,[3],inactive
same,"activity, negative = inhibition",[6]; [11],4.2% (inactive)
same,"activity, negative = inhibition",[6]; [12],-12.5% (inactive)
same,Potency,3D7,inactive
same,Potency,7G8,inactive
same,Potency,AA1029,inactive
same,Potency,AS120,inactive
same,Potency,ATS189,inactive
C[C@@H]1O[C@@H](O[C@H]2C[C@@H](O)[C@]3(CO)[C@H]4[C@H](O)C[C@]5(C)[C@@H](C6=CC(=O)OC6)CC[C@]5(O)[C@@H]4CC[C@]3(O)C2)[C@H](O)[C@H](O)[C@H]1O,Potency,[1],0.0332 µM (active)
same,Z-AUC,[4],-1.08 (inactive)
same,Z-AUC,[4]; [7],-2.2
same,Z-AUC,[4]; measured here: PEO4 Z-AUC,-1.63
same,Potency,[5]; TFE3-RCC UOK109 viability,0.0166 µM (active)
same,z-score,[5]; [8],-3.9
same,z-score,[5]; [9],-2.36
same,z-score,[5]; [10],-3.38
Fc1ccc(C(OCCN2CCN(CCCc3ccccc3)CC2)c2ccc(F)cc2)cc1,Potency,[1],13.2 µM (active)
same,Potency,[2],18.7 µM (active)
same,Potency,[3],23.5 µM (active)
same,Z-AUC,[4],0.198 (inactive)
same,Z-AUC,[4]; [7],-0.0312
same,Z-AUC,[4]; measured here: PEO4 Z-AUC,-0.0118
same,Potency,[6]; parasite line A,8.91 µM (active)
same,Potency,[6]; parasite line B,11.2 µM (active)
same,Potency,3D7,8.91 µM (active)
same,Potency,7G8,3.55 µM (active)
same,Potency,AA1029,7.08 µM (active)
same,Potency,AS120,4.47 µM (active)
same,Potency,ATS189,8.91 µM (active)
CN(C)CCc1ccc(O)cc1,Potency,[1],9.35 µM (active)
same,Potency,[2],inactive
same,Potency,[3],inactive
same,z-score,[5]; [8],2.07
same,z-score,[5]; [9],0.378
same,z-score,[5]; [10],0.923
same,"activity, negative = inhibition",[6]; [11],-8.4% (inactive)
same,"activity, negative = inhibition",[6]; [12],2.47% (inactive)
same,Potency,3D7,inactive
same,Potency,7G8,inactive
same,Potency,AA1029,inactive
same,Potency,AS120,inactive
same,Potency,ATS189,inactive
Cc1cc(SCc2sc(-c3ccc(C(F)(F)F)c(F)c3)nc2C)ccc1OCC(=O)O,Potency,[1],26.4 µM (active)
same,Potency,[2],18.7 µM (active)
same,Potency,[3],inactive
same,Z-AUC,[4],-0.925 (inactive)
same,Z-AUC,[4]; [7],-0.906
same,Z-AUC,[4]; measured here: PEO4 Z-AUC,-0.303
Cn1cc(C2=C(c3cn(C4CCN(Cc5ccccn5)CC4)c4ccccc34)C(=O)NC2=O)c2ccccc21,Potency,[1],8.33 µM (active)
same,Potency,[2],inactive
same,Z-AUC,[4],-0.351 (inactive)
same,Z-AUC,[4]; [7],0.347
same,Z-AUC,[4]; measured here: PEO4 Z-AUC,0.154
O=C1CC[C@@]2(O)[C@H]3Cc4ccc(O)c5c4[C@@]2(CCN3CC2CC2)[C@H]1O5,Potency,[1],inactive
same,Potency,[3],inactive
same,Z-AUC,[4],-0.771 (inactive)
same,Z-AUC,[4]; [7],-0.291
same,Z-AUC,[4]; measured here: PEO4 Z-AUC,-0.633
same,z-score,[5]; [8],0.814
same,z-score,[5]; [9],0.454
same,z-score,[5]; [10],1.09
CC(O)(CS(=O)(=O)c1ccc(F)cc1)C(=O)Nc1ccc(C#N)c(C(F)(F)F)c1 (configuration not stated),Potency,[1],0.418 µM (active)
same,Potency,[2],inactive
CNC(=O)N1N=C(c2ccc(N)cc2)c2cc3c(cc2CC1C)OCO3 (configuration not stated),Potency,[1],7.43 µM (active)
N[C@@H](Cc1ccc(N(CCCl)CCCl)cc1)C(=O)O,Potency,[1],3.32 µM (active)
same,Potency,[3],18.7 µM (active)
same,Z-AUC,[4],-0.14 (inactive)
same,Z-AUC,[4]; [7],-0.257
same,Z-AUC,[4]; measured here: PEO4 Z-AUC,-0.0487
same,Potency,7G8,11.2 µM (active)
CN(C)[C@@H]1C(=O)C(C(N)=O)=C(O)[C@@]2(O)C(=O)C3=C(O)c4c(O)cccc4[C@@](C)(O)[C@H]3C[C@@H]12,Potency,[1],inactive
same,Potency,[2],5.9 µM (active)
same,Potency,[3],16.6 µM (active)
same,Z-AUC,[4],1.23 (inactive)
same,Z-AUC,[4]; [7],0.408
same,Z-AUC,[4]; measured here: PEO4 Z-AUC,1.42
same,z-score,[5]; [8],1.21
same,z-score,[5]; [9],0.89
same,z-score,[5]; [10],1.72
Cc1sc2c(c1C)C(c1ccc(Cl)cc1)=N[C@@H](CC(=O)OC(C)(C)C)c1nnc(C)n1-2,Potency,[1],1.18 µM (active)
same,Z-AUC,[4],-0.873 (inactive)
same,Z-AUC,[4]; [7],-0.421
same,Z-AUC,[4]; measured here: PEO4 Z-AUC,-0.731
C#CCN(C)[C@H](C)Cc1ccccc1,Potency,[1],inactive
same,Potency,[3],inactive
same,Z-AUC,[4],0.853 (inactive)
same,Z-AUC,[4]; [7],0.381
same,Z-AUC,[4]; measured here: PEO4 Z-AUC,0.551
same,z-score,[5]; [8],0.064
same,z-score,[5]; [9],-0.193
same,z-score,[5]; [10],0.147
COC[C@H]1OC(=O)c2coc3c2[C@@]1(C)C1=C(C3=O)C2CCC(=O)[C@@]2(C)C[C@H]1OC(C)=O (some centres not stated),Potency,[1],1.66 µM (active)
same,Potency,[2],5.9 µM (active)
same,Potency,[3],10.5 µM (active)
same,Z-AUC,[4],0.865 (inactive)
same,Z-AUC,[4]; [7],0.666
same,Z-AUC,[4]; measured here: PEO4 Z-AUC,0.563
CC(C)CC(N(C)C)C1(c2ccc(Cl)cc2)CCC1 (configuration not stated),Potency,[1],inactive
same,Potency,[3],inactive
same,Z-AUC,[4],0.505 (inactive)
same,Z-AUC,[4]; [7],0.684
same,Z-AUC,[4]; measured here: PEO4 Z-AUC,0.647
same,"activity, negative = inhibition",[6]; [11],6.97% (inactive)
same,"activity, negative = inhibition",[6]; [12],4.99% (inactive)
same,Potency,3D7,inactive
same,Potency,7G8,inactive
same,Potency,AA1029,inactive
same,Potency,AS120,inactive
same,Potency,ATS189,inactive
COC1(CS(=O)c2ccccc2)CCN(CCc2c[nH]c3ccc(F)cc23)CC1 (configuration not stated),Potency,[2],7.43 µM (active)
same,Potency,[3],inactive
same,Z-AUC,[4],0.788 (inactive)
same,Z-AUC,[4]; [7],0.436
same,Z-AUC,[4]; measured here: PEO4 Z-AUC,0.362
C[C@@H]1[C@@H](CC(C[C@H]2O[C@@H]3O[C@]4(C)CC[C@@H]5[C@H](C)CC[C@@H]([C@H]2C)[C@@]35OO4)C[S+](=O)([O-])c2ccc(COC(=O)N(C)C)cc2)O[C@@H]2O[C@]3(C)CC[C@H]4[C@H](C)CC[C@@H]1[C@@]24OO3 (some centres not stated),Potency,[1],0.264 µM (active)
same,Potency,[2],0.296 µM (active)
CCCC(C)(COC(N)=O)COC(=O)NC(C)C (configuration not stated),Potency,[1],inactive
same,Potency,[2],inactive
same,Potency,[3],inactive
same,z-score,[5]; [8],-0.172
same,z-score,[5]; [9],0.563
same,z-score,[5]; [10],0.256
same,"activity, negative = inhibition",[6]; [11],8.09% (inactive)
same,"activity, negative = inhibition",[6]; [12],15.9% (inactive)
same,Potency,3D7,inactive
same,Potency,7G8,inactive
same,Potency,AA1029,inactive
same,Potency,AS120,inactive
same,Potency,ATS189,inactive
